Only some compounds are listed: those with a hit (about 4.8% of all), similar ones and a draw of the others.
ssDAF-12 act: S. stercoralis DAF-12 activation, primary screen. HEK293 ssDAF-12/GRIP1 lit1-tk-luc reporter, luminescence; % of 3 µM dafachronic acid response. activation, % at 6.8 µM. 1% of 370,000 active;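 active means activation above the mean over all tested compounds plus 3 SD, cut at about 0.9% in these data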;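 further: 0% = DMSO-only wells and 100% = 3 µM delta7-dafachronic acid wells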
DAX1 inh-1: blocks DAX1 repression of SF-1 activated StAR promoter. HEK293T StAR-luciferase reporter, SF-1/DAX-1 repression relief. inhibition, % at 6.8 µM. 1.1% of 370,000 active. AID 652010;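 active means inhibition above the mean over all tested compounds plus 3 SD, cut at about 3.6% in these data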;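 further: 0% = DAX-1 cells with DMSO and 100% = cells lacking DAX-1 with DMSO; higher inhibition means more luminescence from relief of DAX-1 repression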
hgDAF-12 ag: hgDAF-12 agonism, primary luciferase screen; 1.8% of 370,000 active; activation, % at 6.8 µM; HEK293 GAL4-hgDAF12 UAS-luciferase reporter, agonist luminescence; normalized to butyrate control;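 active means activation above a cutoff set at the mean of all screened compounds plus 3 SD, cut at about 10% in these data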;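 further: 0% = DMSO wells and 100% = sodium butyrate wells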
hcDAF12 agonist: activators of H. contortus DAF-12 nuclear receptor. HEK293 hcDAF-12 lit1-tk-luc reporter, luminescence; 0% DMSO, 100% Δ7-dafachronic acid. activation, % at 6.8 µM. 1.4% of 370,000 active. AID 652067;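 active means activation above the mean of all tested compounds plus 3 SD, cut at about 5.5% in these data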;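 further: 100% = response to 3 µM Δ7-dafachronic acid high control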
DAX1 inh-2: inhibits human nuclear receptor DAX1 | 0.99% of 340,000 active | AID 504766 | HEK293 Gal4-DAX1 luciferase reporter, luminescence | P51843 | inhibition, % at 6.75 µM;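 active means inhibition above the mean over all tested compounds plus 3 SD, cut at about 4.2% in these data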;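 further: 0% = DAX1-transfected cells with DMSO and 100% = empty-vector control cells with DMSO; inhibition shows as a rise in luminescence from relieved DAX1 repression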
SMARCA2 act: SMARCA2 function activation, primary screen; AID 652017; activation, % at 9.1 µM; 1% of 370,000 active; MG213 cells, MMTV-luciferase reporter, dexamethasone, overnight; in the data active means activation above about 7.8%;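 further: 0% = vehicle wells and 100% = reference activator wells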
DAX1 conf: NR0B1 (human) inhibition, confirmation; shares compounds with DAX1 inh-1; HEK293T StAR-promoter luciferase reporter, SF-1/DAX-1 repression; inhibition, % at 6.8 µM; 87% of 2,400 active; AID 652134;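 active means inhibition above the average of every tested compound plus 3 SD, cut at about 3.8% in these data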;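 further: 0% = DAX-1 cells with DMSO and 100% = no DAX-1 control cells with DMSO; active compounds raise luminescence by relieving repression of the StAR reporter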
Target sequence (P51843 whole entry, looked up): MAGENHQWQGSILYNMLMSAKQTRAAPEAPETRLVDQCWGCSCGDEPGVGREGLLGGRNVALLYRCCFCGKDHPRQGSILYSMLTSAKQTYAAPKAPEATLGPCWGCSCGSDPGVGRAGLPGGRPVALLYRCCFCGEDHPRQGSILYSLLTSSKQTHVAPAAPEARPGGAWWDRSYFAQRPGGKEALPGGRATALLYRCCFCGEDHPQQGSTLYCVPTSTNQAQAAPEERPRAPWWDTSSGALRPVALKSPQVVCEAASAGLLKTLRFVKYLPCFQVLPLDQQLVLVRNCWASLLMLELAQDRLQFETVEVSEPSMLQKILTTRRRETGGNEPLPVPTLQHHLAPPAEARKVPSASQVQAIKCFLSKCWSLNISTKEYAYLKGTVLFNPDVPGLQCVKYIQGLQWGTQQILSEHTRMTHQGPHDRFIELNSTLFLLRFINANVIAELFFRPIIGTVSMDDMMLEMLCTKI
SF1 mutant ctr: counter-screen for DAX1 inhibitors: nonselective inhibitors with SF-1 AF2 mutant; 78% of 2,400 active; HEK293 StAR-luciferase, luminescence; inhibition, % at 6.8 µM; AID 652136; shares compounds with DAX1 inh-1;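 active means inhibition above the mean of all tested compounds plus 3 SD, cut at about 3% in these data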;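 further: 0% = DAX-1 transfected cells with DMSO and 100% = cells without DAX-1 with DMSO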
Active calls of the source: *; nt = no result shown.

SMILES	ssDAF-12 act	DAX1 inh-1	hgDAF-12 ag	hcDAF12 agonist	DAX1 inh-2	SMARCA2 act	DAX1 conf	SF1 mutant ctr
COc1ccc(C)cc1CN1C(=O)c2ccccc2C1=O	-1	0	1	-3	-2	-2	nt	nt
Cc1ccc2nc(SCC(=O)c3ccccc3)nc(=O)n2c1	0	8.3*	12*	4	2	7	9.2*	5.3*
CC(=O)N/C(=N/c1nc(C)cc(C)n1)Nc1ccc(C)cc1Cl	-1	0	1	-1	1	1	nt	nt
O=C(CSCc1ccccc1)N=Nc1c(O)[nH]c2ccccc12	0	1	6	2	-1	2	nt	nt
CCCC(=O)Nc1ccc(NC(=O)c2ccccc2)nc1	0	4.7*	5	3	1	5	13*	6.6*
Cc1ccc(N(Cc2ccccc2)C(=O)c2ccc(Cl)c(S(=O)(=O)N3CCOCC3)c2)cc1	-1	1	0	-1	-1	-1	nt	nt
O=C(OCC(=O)N1CCN(c2ccccc2)CC1)c1ccccc1OC(F)F	-1	5.0*	0	-1	0	-3	-2	-1
Cc1ccnc(NC(=O)c2cccc(S(=O)(=O)N3CCOCC3)c2)c1	0	6.1*	11*	3	0	5	4.7*	3
CO/N=C/NC(=O)N1OC[C@@H]2COc3ccc4ccccc4c3[C@@H]21	-1	0	-1	-2	1	1	nt	nt
CN1CCCC(OC(=O)c2ccc3c(c2)OCCO3)C1 (stereo not drawn)	0	5.4*	6	1	2	-2	6.4*	3.2*
CCCOc1ccc(C(=O)Nc2ccc3c(c2)OCO3)cc1	0	10*	7	2	1	2	9.6*	4.9*
COc1c(OC(C)=O)ccc(/C=C/c2ccc3ccccc3n2)c1[N+](=O)[O-]	0	5.1*	9	4	3	-1	12*	6.2*
Cc1ccsc1/C=N/NC(=O)c1nnn(-c2nonc2N)c1CSc1ccccc1	-1	2	1	0	0	-1	nt	nt
O=C(Nc1ccc(N2CCOCC2)c(F)c1)c1cccs1	0	10*	10	4	2	5	11*	7.4*
O=C1c2ccccc2C(=O)c2c1ccc1c(=O)n(-c3ccccc3)[nH]c21	-1	-1	-3	-2	-1	4	nt	nt
COc1ccccc1/C=C\C=N\NC(=O)c1ccco1	-1	0	2	2	0	4	nt	nt
Cc1cc(=O)[nH]c(N/N=C/c2c(C)nn(-c3ccccc3)c2Cl)n1	-2	-2	0	-3	-2	-3	nt	nt
O=C(CSc1ccccn1)Nc1ccc2c(c1)CCC2	0	5.0*	6	0	3	6	7.2*	5.5*
O=C(Nc1nccs1)c1ccc(-c2ccccc2[N+](=O)[O-])o1	0	5.2*	10	3	1	6	7.2*	6.3*
CC(=O)COC(=O)c1ccc2noc(-c3ccccc3)c2c1	-1	0	6	3	1	4	nt	nt
O=C(NC1CCCCN(Cc2cccc(Cl)c2)C1=O)c1cccc(C(F)(F)F)c1 (stereo not drawn)	-1	-1	-1	-1	nt	-3	nt	nt
CC(C)CN(CCNC(=O)CN1C(=O)CSc2ccc(S(=O)(=O)N3CCOCC3)cc21)CC(C)C	-1	0	1	0	2	0	nt	nt
O=C(Nc1ccc(CN2CCOCC2)cc1)c1ccc(F)cc1	0	1	6	3	2	3	nt	nt
O=C(N/N=C/c1ccc2c(c1)OCO2)c1ccccn1	0	4.7*	10	4	-1	6	11*	2
Cn1ccnc1SCC(=O)Nc1ccc(Oc2ccccc2)cc1	-1	0	8	-1	0	3	nt	nt
SMILES	ssDAF-12 act	DAX1 inh-1	hgDAF-12 ag	hcDAF12 agonist	DAX1 inh-2	SMARCA2 act	DAX1 conf	SF1 mutant ctr
COc1ccc(NC(=O)COC(=O)c2cc(C)oc2C)c([N+](=O)[O-])c1	-1	4.6*	-1	-1	0	1	-2	-2
COc1ccc(-n2nc(C(=O)NCC(=O)NCCCN3CC(C)CC(C)C3)c3ccccc3c2=O)cc1OC (stereo not drawn)	-1	-1	2	-1	2	0	nt	nt
COc1ccc(C(=O)Nc2ccnn2C2CCN(C(=O)CCC(F)(F)F)CC2)cc1	-1	5.7*	9	5	0	1	6.4*	8.0*
CCOC(=O)C1(C)CCCN1C(=O)c1cccc(F)c1 (stereo not drawn)	-2	1	0	-1	nt	6	nt	nt
c1ccc(-c2ncc(CSc3nncn3-c3ccccc3)s2)cc1	-1	-1	0	0	0	0	nt	nt
CC(C)N=C1NN=C(c2ccc(F)cc2)CS1	-1	5.9*	13*	5	1	2	11*	6.0*
O=C(Nc1nccs1)c1ccc(N2CCOCC2)c([N+](=O)[O-])c1	0	7.0*	9	3	3	2	8.4*	5.4*
CCNC(=S)N/N=C/c1c(C)nn(-c2cccc(Cl)c2)c1Cl	-1	0	1	0	-1	-1	nt	nt
Cc1nn(-c2ccccc2)c(C)c1C(=O)OCC(=O)Nc1ccccc1F	0	7.4*	10	2	1	6	7.0*	3.6*
O=C(NCCc1ccccc1)c1cnc2n(c1=O)CCS2	1.3*	2	8	2	2	7	nt	nt
CC1CCc2c(sc(/N=C/c3cccnc3)c2C(N)=O)C1 (stereo not drawn)	-2	0	1	-2	nt	-2	nt	nt
O=C(CSc1nc2[nH]c(=O)cc(O)c2s1)Nc1cccc(Br)c1	-1	5.7*	-1	0	1	1	2	2
CSc1nnc(NC(=O)c2ccc3c(c2)OCO3)s1	0	13*	11*	6.0*	-1	6	3	-1
COc1cc(/C=C(\C#N)C(=O)Nc2ccccc2F)ccc1OCCN1CCOCC1	-1	4.5*	4	3	0	1	5.0*	2
CCOc1ccc(Nc2ccc(C(=O)O)cc2[N+](=O)[O-])cc1	-1	0	-1	-1	1	-4	nt	nt
CC(=O)c1c(C)[nH]c(C(=O)OCc2nc3ccsc3c(=O)[nH]2)c1C	0	7.1*	12*	1	2	2	4.7*	3.2*
CCOc1ccc(N(CC(=O)Nc2ccccc2OCC)S(=O)(=O)c2c(C)noc2C)cc1	0	13*	1	1	0	-4	16*	-7
Cc1c(CCNC=O)cc(C)c2c3c(oc12)CCCC3	0	4.9*	7	1	5.3*	5	6.5*	5.8*
